Some test systems named below: DU-145 prostate; K-562 leukemia; MALME-3M melanoma; MDA-MB-231 breast; RXF 393 renal; SF-268 CNS; SF-295 CNS; SF-539 CNS; UACC-257 melanoma; M14 melanoma; HCT-15 colon; HT29 colon; SNB-75 CNS; SNB-19 CNS; U251 CNS; PC-3 prostate; SK-MEL-5 melanoma; UACC-62 melanoma; SK-MEL-28 melanoma; LOX IMVI melanoma.
Test in all cases: NCI-60 one-dose screen, 48 h (100 = growth as untreated, 0 = no growth, -100 = all killed)
Holding throughout (conditions): 10 µM unless noted

About 83,000 compounds went through this panel and 20% of them were active in at least one assay; those are over-represented in the sample as a whole.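 Values shown are percent growth following 48 h exposure of cells in 96-well plates to a single concentration of compound; below 10 was considered active.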 A number with no mark means an inactive call. Activity calls are given as the source filed them.

In the case of `COC1=CC(c2ccc[nH]2)=N/C1=C\c1[nH]c(C)c(CC(=O)OCc2ccccc2)c1CCC(=O)OCc1ccccc1`, the growth is 11.8% in the assay with DU-145 prostate; -11.3% (active) in the assay on K-562 leukemia; -62.1% (active) with MALME-3M melanoma; -44.5% (active) with MDA-MB-231 breast; -42.6% (active) with RXF 393 renal; -2.4% (active) with SF-268 CNS. For the same compound, the growth in the assay on SF-295 CNS is -62.3% (active); in the assay on SF-539 CNS, -78.1% (active); in the assay on UACC-257 melanoma, -46% (active); with M14 melanoma, -78.2% (active); with HCT-15 colon, -56.7% (active); in the assay on HT29 colon it was 0.828% (active). The growth in the assay on SNB-75 CNS is -6.6% (active); with SNB-19 CNS, 25.5%; in the assay with U251 CNS, -71.4% (active); with PC-3 prostate it was -40.3% (active); in the assay with SK-MEL-5 melanoma, -93.8% (active); in the assay with UACC-62 melanoma, -69.7% (active). For the same compound, the growth in the assay with SK-MEL-28 melanoma is -52.4% (active).

As to `CN1C(=O)/C(=C\c2nc([P+](c3ccccc3)(c3ccccc3)c3ccccc3)c(N3CCOCC3)o2)SC1=S`, the growth in the assay on DU-145 prostate is 100%; in the assay with K-562 leukemia, 17.2%; in the assay with MALME-3M melanoma, -10.8% (active); in the assay with MDA-MB-231 breast, 54.8%; with RXF 393 renal it was 98.1%; in the assay with SF-268 CNS, 97.3%. Moreover, the growth with SF-295 CNS is 103%; with SF-539 CNS it was 63%; in the assay on UACC-257 melanoma, 61.1%; with M14 melanoma it was 47%; in the assay on HCT-15 colon, 91.3%; in the assay on HT29 colon it was 98.3%. Besides, the growth with SNB-75 CNS is 92.1%; in the assay with SNB-19 CNS it was 12.5%; in the assay on U251 CNS, 66.2%; with PC-3 prostate it was 46.1%; with SK-MEL-5 melanoma, 78.4%; with UACC-62 melanoma, -3.31% (active). The results for the growth in the assay with LOX IMVI melanoma and in the assay with SK-MEL-28 melanoma were 86.1% and 11%, respectively.

Regarding `C[PH+](c1nc2ccccc2nc1[PH+](C)C(C)(C)C)C(C)(C)C.C[PH+](c1nc2ccccc2nc1[PH+](C)C(C)(C)C)C(C)(C)C.[Au+].[Cl-]` (stereo not drawn), the growth with DU-145 prostate was -99.5% (active); with K-562 leukemia, 1.72% (active); in the assay with MALME-3M melanoma, -67.1% (active); in the assay with MDA-MB-231 breast, -90.3% (active); with RXF 393 renal, -87.9% (active); in the assay on SF-268 CNS, -91% (active). The growth is -88% (active) in the assay on SF-295 CNS; -91.6% (active) in the assay with SF-539 CNS; -88.3% (active) with UACC-257 melanoma; -100% (active) with M14 melanoma; -80.9% (active) in the assay with HCT-15 colon; -100% (active) with HT29 colon. In addition, the growth is -98.4% (active) in the assay on SNB-75 CNS; -100% (active) with SNB-19 CNS; -86.8% (active) in the assay with U251 CNS; -83.9% (active) with PC-3 prostate; -100% (active) in the assay with SK-MEL-5 melanoma; -79.5% (active) in the assay on UACC-62 melanoma. Moreover, the growth was -85.5% (active) with LOX IMVI melanoma and -85% (active) in the assay with SK-MEL-28 melanoma.

As to `CN(C)CC1CCC(CN(C)C)C1=O` (stereo not drawn), the growth in the assay with DU-145 prostate is 115%; in the assay on K-562 leukemia, 4.34% (active); in the assay on MALME-3M melanoma, 115%; with MDA-MB-231 breast, 117%; in the assay with RXF 393 renal, 123%; in the assay on SF-268 CNS, 108%. In addition, the growth with SF-295 CNS was 133%; in the assay on SF-539 CNS it was 109%; in the assay on UACC-257 melanoma, 109%; in the assay on M14 melanoma it was 108%; in the assay with HCT-15 colon it was 105%; in the assay on HT29 colon, 103%. The growth with SNB-75 CNS is 102%; with SNB-19 CNS, 102%; with U251 CNS, 102%; in the assay with PC-3 prostate, 96.7%; in the assay with SK-MEL-5 melanoma it was 108%; with UACC-62 melanoma it was 102%. The growth in the assay on LOX IMVI melanoma is 106%; with SK-MEL-28 melanoma, 112%.

Consider `O=S(=O)(NCCNc1nccc(-c2c(-c3ccc(F)c(O)c3)nc3sccn23)n1)c1ccc(O)cc1`, for which the growth is 43.8% with DU-145 prostate; 28.9% in the assay with K-562 leukemia; 31% with MALME-3M melanoma; 45.6% in the assay on MDA-MB-231 breast; 25.8% with RXF 393 renal; 37% with SF-268 CNS. For the same compound, the growth with SF-295 CNS is 60.2%; in the assay on SF-539 CNS, 81.2%; in the assay on UACC-257 melanoma it was 58.9%; in the assay on M14 melanoma, 27.2%; with HCT-15 colon, 33.1%; in the assay with HT29 colon, 17%. The growth was 58.9% in the assay with SNB-75 CNS; 56.3% in the assay on SNB-19 CNS; 56.8% in the assay with U251 CNS; 22.4% in the assay with PC-3 prostate; 5.55% (active) in the assay with SK-MEL-5 melanoma; 17.4% with UACC-62 melanoma. Moreover, the growth is 32.2% in the assay on LOX IMVI melanoma and 55.2% with SK-MEL-28 melanoma.

In the case of `O=C1/C(=C/c2ccccc2O)CC/C1=C\c1ccccc1O`, the growth with DU-145 prostate is 46.1%; with K-562 leukemia, 7.41% (active); in the assay on MALME-3M melanoma it was 80.4%; with MDA-MB-231 breast it was 44.3%; with RXF 393 renal, 67.5%; in the assay with SF-268 CNS it was 71.3%. Also, the growth is 98.6% with SF-295 CNS; 82.3% with SF-539 CNS; 86.3% in the assay on UACC-257 melanoma; 61.3% in the assay with M14 melanoma; 35.1% in the assay on HCT-15 colon; 99.6% in the assay with HT29 colon. Moreover, the growth in the assay on SNB-75 CNS is 77.2%; in the assay with SNB-19 CNS it was 31.3%; in the assay on U251 CNS, 69.1%; in the assay with PC-3 prostate, 8.94% (active); in the assay with SK-MEL-5 melanoma, 77.9%; in the assay with UACC-62 melanoma, 36.6%. Moreover, the figures for the growth with LOX IMVI melanoma and in the assay with SK-MEL-28 melanoma were 45.9% and 96.8%, respectively.

On to `COC(=O)c1c(C)c2n(c1C)C(=O)C(c1ccccc1)=C2`, for which the growth with DU-145 prostate was 97.9%; in the assay with K-562 leukemia, 74.8%; in the assay on MALME-3M melanoma it was 82.1%; in the assay with MDA-MB-231 breast, 60.5%; in the assay on RXF 393 renal it was 82.3%; with SF-268 CNS, 103%. Further, the growth was 79.9% in the assay with SF-295 CNS; 87.6% in the assay on SF-539 CNS; 18.1% with UACC-257 melanoma; 86.3% with M14 melanoma; 80.4% in the assay on HCT-15 colon; 87.1% in the assay on HT29 colon. In addition, the growth in the assay with SNB-75 CNS is 53.2%; in the assay on SNB-19 CNS, 85.7%; in the assay with U251 CNS it was 93.2%; in the assay with PC-3 prostate it was 84.4%; with SK-MEL-5 melanoma it was 84.2%; in the assay with UACC-62 melanoma, 58.7%. The growth in the assay on LOX IMVI melanoma was 73.8%; with SK-MEL-28 melanoma, 91.2%.

As for `C=CCOC(=O)Nc1cccn([C@H](Cc2ccccc2)C(=O)NCCC(C)C)c1=O`, the growth was 110% in the assay on DU-145 prostate; 110% in the assay with K-562 leukemia; 103% in the assay with MALME-3M melanoma; 101% in the assay with MDA-MB-231 breast; 110% in the assay on RXF 393 renal; 106% with SF-268 CNS. Also, the growth with SF-295 CNS was 94.5%; with SF-539 CNS, 109%; in the assay with UACC-257 melanoma, 102%; in the assay with M14 melanoma, 121%; in the assay with HCT-15 colon, 111%; in the assay on HT29 colon, 99.7%. The growth in the assay with SNB-75 CNS was 91.1%; in the assay on SNB-19 CNS, 85.9%; in the assay on U251 CNS it was 101%; in the assay on PC-3 prostate it was 92.3%; in the assay on SK-MEL-5 melanoma it was 102%; in the assay on UACC-62 melanoma, 97.1%. In addition, the growth in the assay with SK-MEL-28 melanoma is 97.6%.

Values taken from PubChem BioAssay (NCI).
